# This is one part of a sample in which the strongest signals are shown more often than they occur.
# B1: Als1 (Candida albicans), P46590 (protein)
# chain: KTITGVFDSFNSLTWSNAANYAFKGPGYPTWNAVLGWSLDGTSANPGDTFTLNMPCVFKYTTSQTSVDLTADGVKYATCQFYSGEEFTTFSTLTCTVNDALKSSIKAFGTVTLPIAFNVGGTGSSTDLEDSKCFTAGTNTVTFNDGDKDISIDVEFEKSTVDPSGYLYASRVMPSLNKVTTLFVAPQCENGYTSGTMGFSSSNGDVAIDCSNIHIGITKGLNDWNYPVSSESFSYTKTCTSNGIQIKYQNVPAGYRPFIDAYISATDVNQYTLAYTNDYTCAGSRLQSKPFTLRWTGYKNSDAGSNGIVIVATTRTVTDSTTAVTTLPFNPSVDKTKTIEILQPIPTTTITTSYVGVTTSYLTKTAPIGETATVIVDVPYHTTTTVTSEWTGTITTTTTRTNPTDSIDTVVVQVP
# Columns and labels:
# Assay in all cases: glycan array binding signal (z-score within array); higher = stronger binding
# Conditions in all cases: glycan notation: IUPAC condensed, linker removed
# [1] = molecular target: Fuc(a1-2)Gal(b1-3)GalNAc(b1-3)Gal
# How it was run: (§1)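 Glycan array data were curated from 3228 arrays in the Consortium for Functional Glycomics database and kept only where the protein sequence was available. Glycan names were converted to IUPAC-condensed notation, and columns mapping to the same glycan were averaged. The binding signal is a within-array Z-score, averaged across arrays of the same protein sequence at different concentrations or buffers and across linkers. Negative Z-scores can be read as non-binding.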
# Fuc(a1-2)Gal(b1-3)GlcNAc = molecular target: Fuc(a1-2)Gal(b1-3)GlcNAc
# How it was run: as §1
# [2] = molecular target: Fuc(a1-2)Gal(b1-4)GlcNAc(b1-2)Man(a1-3)[Fuc(a1-2)Gal(b1-4)GlcNAc(b1-2)Man(a1-6)]Man(b1-4)GlcNAc(b1-4)[Fuc(a1-6)]GlcNAc
# How it was run: as §1
# [3] = molecular target: Fuc(a1-2)Gal6S(b1-4)Glc6S
# How it was run: as §1
# [4] = molecular target: Fuc(a1-2)[Gal(a1-3)]Gal(b1-3)GalNAc(b1-3)Gal(a1-4)Gal(b1-4)Glc
# How it was run: as §1
# [5] = molecular target: Fuc(a1-2)[Gal(a1-3)]Gal(b1-4)[Fuc(a1-3)]Glc
# How it was run: as §1
# [6] = molecular target: Fuc(a1-2)[GalNAc(a1-3)]Gal(b1-3)GlcNAc(b1-2)Man(a1-3)[Fuc(a1-2)[GalNAc(a1-3)]Gal(b1-3)GlcNAc(b1-2)Man(a1-6)]Man(b1-4)GlcNAc(b1-4)[Fuc(a1-6)]GlcNAc
# How it was run: as §1
# [7] = molecular target: Fuc(a1-2)[GalNAc(a1-3)]Gal(b1-4)GlcNAc(b1-2)Man
# How it was run: as §1
# [8] = molecular target: Fuc(a1-3)[Gal(b1-4)]Glc6S
# How it was run: as §1
# [9] = molecular target: Fuc(a1-3)[Gal(b1-4)]GlcNAc(b1-2)Man(a1-3)[Fuc(a1-3)[Gal(b1-4)]GlcNAc(b1-2)Man(a1-6)]Man(b1-4)GlcNAc(b1-4)GlcNAc
# How it was run: as §1
# [10] = molecular target: Fuc(a1-3)[Gal(b1-4)]GlcNAc(b1-2)Man(a1-3)[Fuc(a1-3)[Gal(b1-4)]GlcNAc(b1-2)Man(a1-6)]Man(b1-4)GlcNAc(b1-4)[Fuc(a1-6)]GlcNAc
# How it was run: as §1
# Gal(a1-3)Gal(b1-4)Glc = molecular target: Gal(a1-3)Gal(b1-4)Glc
# How it was run: as §1
# Gal(a1-3)GalNAc = molecular target: Gal(a1-3)GalNAc
# How it was run: as §1
# Gal(a1-4)Gal(b1-4)GlcNAc = molecular target: Gal(a1-4)Gal(b1-4)GlcNAc
# How it was run: as §1
# Gal(b1-3)Gal = molecular target: Gal(b1-3)Gal
# How it was run: as §1
# [11] = molecular target: Gal(b1-3)GlcNAc(a1-3)Gal(b1-4)GlcNAc
# How it was run: as §1
# Gal(b1-3)GlcNAc(b1-2)Man = molecular target: Gal(b1-3)GlcNAc(b1-2)Man
# How it was run: as §1
# [12] = molecular target: Gal(b1-3)GlcNAc(b1-3)GalNAc
# How it was run: as §1
# [13] = molecular target: Gal(b1-4)GalNAc(b1-3)[Fuc(a1-2)]Gal(b1-4)GlcNAc
# How it was run: as §1
# [14] = molecular target: Gal(b1-4)GlcNAc(b1-2)Man(a1-3)[GlcNAc(b1-4)][Gal(b1-4)GlcNAc(b1-2)Man(a1-6)]Man(b1-4)GlcNAc(b1-4)GlcNAc
# How it was run: as §1
# [15] = molecular target: Gal(b1-4)GlcNAc(b1-2)[Gal(b1-4)GlcNAc(b1-6)]Man(a1-6)[Gal(b1-4)GlcNAc(b1-2)Man(a1-3)]Man(b1-4)GlcNAc(b1-4)GlcNAc
# How it was run: as §1
# [16] = molecular target: Gal(b1-4)GlcNAc(b1-3)Gal(b1-4)GlcNAc(b1-2)Man(a1-3)[Gal(b1-4)GlcNAc(b1-3)Gal(b1-4)GlcNAc(b1-2)Man(a1-6)]Man(b1-4)GlcNAc(b1-4)GlcNAc
# How it was run: as §1
# Gal(b1-6)Gal = molecular target: Gal(b1-6)Gal
# How it was run: as §1
# Gal3S6S(b1-4)GlcNAc6S = molecular target: Gal3S6S(b1-4)GlcNAc6S
# How it was run: as §1
# Gal4S(b1-4)GlcNAc = molecular target: Gal4S(b1-4)GlcNAc
# How it was run: as §1
# [17] = molecular target: GlcA3S(b1-3)Gal(b1-4)GlcNAc(b1-2)Man
# How it was run: as §1
# GlcNAc(b1-3)Gal = molecular target: GlcNAc(b1-3)Gal
# How it was run: as §1
# [18] = molecular target: GlcNAc(b1-3)Gal(b1-4)GlcNAc(b1-2)Man(a1-3)[GlcNAc(b1-3)Gal(b1-4)GlcNAc(b1-2)Man(a1-6)]Man(b1-4)GlcNAc(b1-4)[Fuc(a1-6)]GlcNAc
# How it was run: as §1
# [19] = molecular target: GlcNAc(b1-3)Gal(b1-4)GlcNAc(b1-2)[GlcNAc(b1-3)Gal(b1-4)GlcNAc(b1-6)]Man(a1-6)[GlcNAc(b1-3)Gal(b1-4)GlcNAc(b1-2)Man(a1-3)]Man(b1-4)GlcNAc(b1-4)GlcNAc
# How it was run: as §1
# GlcNAc(b1-3)Man = molecular target: GlcNAc(b1-3)Man
# How it was run: as §1
# [20] = molecular target: GlcNAc(b1-3)[GlcNAc(b1-6)]Gal(b1-4)GlcNAc
# How it was run: as §1
# [21] = molecular target: Man(a1-2)Man(a1-2)Man(a1-6)[Man(a1-3)]Man
# How it was run: as §1
# [22] = molecular target: Man(a1-3)[Man(a1-6)]Man(a1-6)[Man(a1-3)]Man
# How it was run: as §1
# [23] = molecular target: Neu5Ac(a2-3)Gal(b1-3)GlcNAc(b1-3)Gal(b1-4)GlcNAc
# How it was run: as §1
# [24] = molecular target: Neu5Ac(a2-3)Gal(b1-3)GlcNAc(b1-4)Gal(b1-4)Glc
# How it was run: as §1
# [25] = molecular target: Neu5Ac(a2-3)Gal(b1-3)[Fuc(a1-4)]GlcNAc(b1-3)Gal(b1-4)[Fuc(a1-3)]GlcNAc
# How it was run: as §1
# [26] = molecular target: Neu5Ac(a2-3)Gal(b1-4)GlcNAc(b1-3)Gal
# How it was run: as §1
# [27] = molecular target: Neu5Ac(a2-3)Gal(b1-4)GlcNAc(b1-3)Gal(b1-4)GlcNAc(b1-3)Gal(b1-4)GlcNAc(b1-2)Man(a1-3)[Neu5Ac(a2-3)Gal(b1-4)GlcNAc(b1-3)Gal(b1-4)GlcNAc(b1-3)Gal(b1-4)GlcNAc(b1-2)Man(a1-6)]GalNAc
# How it was run: as §1
# [28] = molecular target: Neu5Ac(a2-3)Gal(b1-4)[Fuc(a1-3)]GlcNAc(b1-6)[Neu5Ac(a2-3)Gal(b1-3)]GalNAc
# How it was run: as §1
# [29] = molecular target: Neu5Ac(a2-3)[GalNAc(b1-4)]Gal(b1-4)Glc
# How it was run: as §1
# [30] = molecular target: Neu5Ac(a2-6)Gal(b1-4)GlcNAc(b1-3)Gal(b1-4)GlcNAc(b1-6)[Gal(b1-3)]GalNAc
# How it was run: as §1
# Neu5Ac(a2-8)Neu5Ac = molecular target: Neu5Ac(a2-8)Neu5Ac
# How it was run: as §1
# [31] = molecular target: Neu5Ac(a2-8)Neu5Ac(a2-3)Gal(b1-3)GalNAc(b1-4)[Neu5Ac(a2-3)]Gal(b1-4)Glc
# How it was run: as §1
# [32] = molecular target: Neu5Ac(a2-8)Neu5Ac(a2-8)Neu5Ac(a2-3)Gal(b1-4)Glc
# How it was run: as §1
# [33] = molecular target: Neu5Ac(a2-8)Neu5Gc(a2-3)Gal(b1-4)GlcNAc
# How it was run: as §1
# [34] = molecular target: Neu5Gc(a2-8)Neu5Ac(a2-3)Gal(b1-4)GlcNAc
# How it was run: as §1
binder,measurement,setting,value
B1,glycan array binding signal (z-score),[1],3.32
same,glycan array binding signal (z-score),Fuc(a1-2)Gal(b1-3)GlcNAc,-0.524
same,glycan array binding signal (z-score),[2],1.97
same,glycan array binding signal (z-score),[3],-0.25
same,glycan array binding signal (z-score),[4],-0.049
same,glycan array binding signal (z-score),[5],0.021
same,glycan array binding signal (z-score),[6],-0.413
same,glycan array binding signal (z-score),[7],-0.488
same,glycan array binding signal (z-score),[8],3.38
same,glycan array binding signal (z-score),[9],0.227
same,glycan array binding signal (z-score),[10],0.146
same,glycan array binding signal (z-score),Gal(a1-3)Gal(b1-4)Glc,-0.664
same,glycan array binding signal (z-score),Gal(a1-3)GalNAc,-0.407
same,glycan array binding signal (z-score),Gal(a1-4)Gal(b1-4)GlcNAc,-0.303
same,glycan array binding signal (z-score),Gal(b1-3)Gal,-0.458
same,glycan array binding signal (z-score),[11],-0.432
same,glycan array binding signal (z-score),Gal(b1-3)GlcNAc(b1-2)Man,0.092
same,glycan array binding signal (z-score),[12],-0.05
same,glycan array binding signal (z-score),[13],-0.644
same,glycan array binding signal (z-score),[14],8.37
same,glycan array binding signal (z-score),[15],7.7
same,glycan array binding signal (z-score),[16],4.19
same,glycan array binding signal (z-score),Gal(b1-6)Gal,-0.739
same,glycan array binding signal (z-score),Gal3S6S(b1-4)GlcNAc6S,3.22
same,glycan array binding signal (z-score),Gal4S(b1-4)GlcNAc,0.401
same,glycan array binding signal (z-score),[17],-0.192
same,glycan array binding signal (z-score),GlcNAc(b1-3)Gal,4.47
same,glycan array binding signal (z-score),[18],-0.201
same,glycan array binding signal (z-score),[19],4.37
same,glycan array binding signal (z-score),GlcNAc(b1-3)Man,-0.282
same,glycan array binding signal (z-score),[20],-0.361
same,glycan array binding signal (z-score),[21],-0.553
same,glycan array binding signal (z-score),[22],1.09
same,glycan array binding signal (z-score),[23],-0.473
same,glycan array binding signal (z-score),[24],4.25
same,glycan array binding signal (z-score),[25],-0.015
same,glycan array binding signal (z-score),[26],-0.274
same,glycan array binding signal (z-score),[27],3.84
same,glycan array binding signal (z-score),[28],2.16
same,glycan array binding signal (z-score),[29],-0.291
same,glycan array binding signal (z-score),[30],-0.05
same,glycan array binding signal (z-score),Neu5Ac(a2-8)Neu5Ac,-0.045
same,glycan array binding signal (z-score),[31],-0.627
same,glycan array binding signal (z-score),[32],-0.083
same,glycan array binding signal (z-score),[33],-0.049
same,glycan array binding signal (z-score),[34],4.63

# Source: the supplement of paper PMC8728848
